The target in assay [1] is Luciferin 4-monooxygenase (Photinus pyralis) (UniProt P08659). Kind of assay: Biochemical firefly luciferase enzyme assay for NPC (AID 624030).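 Further: purified P. pyralis luciferase at 10 nM with luciferin and ATP substrate; nearly all actives have a fitted effect of over 70% in size.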 In a few lines: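 Direct inhibition of firefly luciferase enzyme (10 nM final, 50 mM Tris Acetate) assessed by luminescence within 5 minutes. Percent activity scaled between DMSO and PTC124 positive control, with concentration-effect curves classified by fit quality and response.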
Luciferin 4-monooxygenase (Photinus pyralis), sequence (P08659 whole entry, looked up): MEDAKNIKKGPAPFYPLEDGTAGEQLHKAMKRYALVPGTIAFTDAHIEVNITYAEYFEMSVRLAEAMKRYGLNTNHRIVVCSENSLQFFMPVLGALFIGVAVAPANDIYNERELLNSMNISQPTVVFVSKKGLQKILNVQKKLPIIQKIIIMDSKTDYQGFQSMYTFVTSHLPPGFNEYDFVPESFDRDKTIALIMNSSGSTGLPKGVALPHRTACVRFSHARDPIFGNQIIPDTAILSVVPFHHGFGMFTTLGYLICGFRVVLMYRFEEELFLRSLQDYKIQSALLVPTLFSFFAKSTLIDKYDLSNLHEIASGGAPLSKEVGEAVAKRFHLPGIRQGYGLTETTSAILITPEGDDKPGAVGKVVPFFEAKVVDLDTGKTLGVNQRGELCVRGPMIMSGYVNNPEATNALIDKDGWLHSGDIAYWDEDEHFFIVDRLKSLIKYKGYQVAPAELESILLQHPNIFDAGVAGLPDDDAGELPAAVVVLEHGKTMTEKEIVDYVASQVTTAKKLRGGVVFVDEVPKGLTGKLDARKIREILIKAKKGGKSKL

The nature of assay [2]: S16 Schwann cell viability assay (CellTiter-Glo assay) (AID 624031).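 Further: native untransfected S16 rat Schwann cells; cellular ATP luminescence as a viability measure; nearly all actives have a fitted effect of over 70% in size.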 In a few lines:
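Concentration-effect curves come from CellTiter-Glo luminescence of S16 rat Schwann cells after 24 h compound exposure. Each reading was normalized to DMSO wells (0%) and wells without cells, and curves were ranked by r2 and response magnitude.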
For orientation: Cellular ATP, detected with luciferase, serves as a proxy for viable cell number.

Assay [3] can be described thus: S16 Schwann cell PMP22 intronic element beta-lactamase assay (AID 624044; calls by dose curve; further: nearly all actives have a fitted effect of over 15% in size). In a few lines:
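Rat S16 Schwann cells with beta-Lac driven by a PMP22 intronic element, compound-treated 24 h at 37 °C. LiveBLAzer FRET B/G read: 460 nm normalized to potassium clavulanate vs DMSO; 535 nm FRET as viability; concentration-effect curves classified.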

For a further assay, the system named is AA1029. Description: qHTS profiling for inhibitors of Plasmodium falciparum proliferation (AID 504749). Further: nearly all actives have a fitted effect of over 60% in size. The following applies: P. falciparum in erythrocytes, SYBR Green DNA, 72 h; series mostly up to 28.7 µM. The procedure, abridged:
(§1)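 Infected RBCs, 0.3% parasitemia/2.5% Hct final; cpd 72 h, 37 C, 5% CO2; lysis buffer with saponin/triton/SYBR Green I, o/n RT dark; FI 485/535; norm. to artemisinin (0.29 uM) and DMSO.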
(Quantitative high-throughput screening tests each substance at several concentrations.)

For the next assay, the system named is CP260. The description is as above. The following applies: P. falciparum in erythrocytes, SYBR Green DNA, 72 h; series mostly up to 28.7 µM. In a few lines: as §1
The test system of a further assay is CP315. Described as above. As to conditions: P. falciparum in erythrocytes, SYBR Green DNA, 72 h; series mostly up to 28.7 µM. In a few lines:
as §1

For another assay, the system named is ICS. Described as above. As to conditions: P. falciparum in erythrocytes, SYBR Green DNA, 72 h; series mostly up to 28.7 µM. In a few lines:
as §1

The next assay deals with JCK. The assay is described as above. The following applies: P. falciparum in erythrocytes, SYBR Green DNA, 72 h; series mostly up to 28.7 µM. The procedure, abridged:
as §1

The subject of the next assay is N140. The description is as above. The following applies: P. falciparum in erythrocytes, SYBR Green DNA, 72 h; series mostly up to 28.7 µM. The procedure, abridged: as §1
A further assay deals with PC15. The assay is described as above. The following applies: P. falciparum in erythrocytes, SYBR Green DNA, 72 h; series mostly up to 28.7 µM. The procedure, abridged:
as §1

A further assay relates to TAB165. Described as above. As to conditions: P. falciparum in erythrocytes, SYBR Green DNA, 72 h; series mostly up to 28.7 µM. In a few lines:
as §1

A short description of assay [4]: qHTS Assay for Identification of Small Molecule Antagonists for NFkB Signaling Pathway (AID 895; active means well fitted inhibition curve with a large enough effect in the signal ratio, with a control signal flat, not every such curve was filed as active; the % refers to the signal ratio). In a few lines: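 Beta-lactamase reporter read-out (460 and 530 nm emission ratio, 405 nm excitation, 2 hrs substrate loading RT) after 5 hr stimulation with 10 pM TNF alpha in compound-treated NFkB-bla ME-180 cells in low-serum medium.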
A short description of assay [5]: qHTS for differential inhibitors of proliferation of Plasmodium falciparum line GB4 (AID 1816).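 Further: potency means the concentration at half of the fitted maximal effect; parasite growth measured after 72 h incubation.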 The following applies: Potency: Plasmodium falciparum GB4 proliferation inhibition.
A short description of assay [6]: qHTS for differential inhibitors of proliferation of Plasmodium falciparum line W2 (AID 1883).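 Further: potency means the concentration at half of the fitted maximal effect; parasites grown with compound for 72 h before lysis and staining.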 The following applies: Potency: Plasmodium falciparum W2 proliferation inhibition.
Assay [7] in a line: Confirmation and Secondary Assay for Modulators of Hemoglobin Beta Chain Splicing at IVS2 654 locus (AID 910).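 Further: HeLa cells stably carrying EGFP split by mutant beta-globin IVS2-654 intron; per-well total GFP intensity by laser scanning cytometry after 2-day treatment.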 In a few lines: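 Readout: per-well total peak green fluorescence (488 nm ex, 500–520 nm em) from objects 5–250 µm, reflecting correct splicing of an EGFP-654 reporter. Compounds were applied for 2 days at 37 °C to overnight-plated HeLa EGFP-654 cells; controls were DMSO and 500 nM IVS2-654 PNA.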

Assay [8] in a line: Confirmation and Secondary Assay for Modulators of Hemoglobin Beta Chain Splicing at IVS2 705 locus (AID 930).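 Further: HeLa cells stably expressing the EGFP-705 splicing reporter.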 In a few lines: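 Assay measures total GFP intensity per well in HeLa EGFP-705 cells after 2 days with compound; mis-splicing normally truncates EGFP, so fluorescence indicates corrected splicing.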
The target of assay [9] is Tyrosyl-DNA phosphodiesterase 1 (Homo sapiens) (UniProt Q9NUW8). Description: Confirmation Assay for Inhibitors of Tyrosyl-DNA Phosphodiesterase (TDP1) (AID 489007). Further: potency means the concentration at half of the fitted maximal effect; nearly all actives have a fitted effect of over 40% in size. The following applies: recombinant human TDP1 enzymatic activity, dose-response. In a few lines: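 Tdp1 1 nM + cpd, 15 min RT; add biotin/phosphotyrosine-FITC oligo 15 nM, 5 min RT; add AS donor/acceptor beads 10 ug/ml, 10 min RT; read AlphaScreen. No-enzyme wells = max signal.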
Tyrosyl-DNA phosphodiesterase 1 (Homo sapiens), sequence (Q9NUW8 whole entry, looked up): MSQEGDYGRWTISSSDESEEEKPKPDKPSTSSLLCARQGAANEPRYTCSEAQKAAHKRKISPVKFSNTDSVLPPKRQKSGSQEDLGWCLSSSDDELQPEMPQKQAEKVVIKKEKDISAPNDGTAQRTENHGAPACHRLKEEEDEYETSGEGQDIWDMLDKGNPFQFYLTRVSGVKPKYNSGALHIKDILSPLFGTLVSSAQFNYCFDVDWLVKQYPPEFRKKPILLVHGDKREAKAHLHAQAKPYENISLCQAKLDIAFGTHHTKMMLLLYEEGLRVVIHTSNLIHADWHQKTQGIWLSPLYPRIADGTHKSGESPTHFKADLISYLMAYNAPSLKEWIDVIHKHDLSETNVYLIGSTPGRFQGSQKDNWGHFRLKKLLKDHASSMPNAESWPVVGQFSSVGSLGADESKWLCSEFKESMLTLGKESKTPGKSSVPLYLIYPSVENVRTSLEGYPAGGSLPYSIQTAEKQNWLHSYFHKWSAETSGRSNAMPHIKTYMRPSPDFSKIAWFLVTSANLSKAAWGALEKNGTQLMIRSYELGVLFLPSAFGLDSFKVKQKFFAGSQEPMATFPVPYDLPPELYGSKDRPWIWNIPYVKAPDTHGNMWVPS

Assay [10] deals with Vitamin D3 receptor (Homo sapiens) (UniProt P11473). Description: qHTS for Inhibitors of the vitamin D receptor (VDR): Hit Validation in Primary Screen (AID 602199). Further: potency means the concentration at half of the fitted maximal effect. The following applies: VDR-coactivator inhibition assay, qHTS confirmation. In a few lines: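 With 800 nM VDR and 5 uM LG19078 agonist present, compounds were incubated 2 h at ambient temperature with Alexa 647-labelled SRC2-3. Displacement was read as polarization at 620/688 nm.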
Vitamin D3 receptor (Homo sapiens), sequence (P11473 whole entry, looked up): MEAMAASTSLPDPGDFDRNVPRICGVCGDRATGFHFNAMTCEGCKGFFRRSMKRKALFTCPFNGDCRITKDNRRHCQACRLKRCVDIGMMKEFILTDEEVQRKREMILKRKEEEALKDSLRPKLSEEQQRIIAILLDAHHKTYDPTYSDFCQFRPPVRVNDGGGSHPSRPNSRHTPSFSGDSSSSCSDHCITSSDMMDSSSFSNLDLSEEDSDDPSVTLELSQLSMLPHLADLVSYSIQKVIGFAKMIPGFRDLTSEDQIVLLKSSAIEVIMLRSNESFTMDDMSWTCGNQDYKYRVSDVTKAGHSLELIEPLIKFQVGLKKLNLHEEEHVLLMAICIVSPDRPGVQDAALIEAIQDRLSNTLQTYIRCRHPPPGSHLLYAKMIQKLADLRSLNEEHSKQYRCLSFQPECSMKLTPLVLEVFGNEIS

Results filed as inconclusive are left out. Some of the results follow. Active and inactive are the calls of the source. Unless noted, the call rests on the fitted dose curve; in most records, active means well fitted curve in the direction sought with a large enough effect; inconclusive means small, poorly fitted or top-dose-only effect, or another doubt; inactive means no such curve, though single readings can be large; an effect the other way counts as inactive or inconclusive.

For the compound `C/C=C1\C2C=C(C)CC1(N)c1ccc(=O)[nH]c1C2` (stereo not drawn), the Potency entry (in [1]; in [3]; with AA1029; in the assay with CP260; with CP315; with ICS) was “inactive” each time. In addition, the Potency entry with JCK, in the assay with N140, in the assay with PC15 and in the assay on TAB165 was “inactive” in each case. In addition, the compound was called inactive in [2].

In the case of `CN1CCN2c3ccccc3Cc3ccccc3[C@@H]2C1`, in assay [4], the Potency result was “inactive”.

As to `COC(=O)c1c(-c2cc(OC)c(OC)c(OC)c2)c2ccnc(OCc3ncccn3)c2c(=O)n1Cc1ccnc(C)c1`, the Potency in assay [5] is 4.47 µM (active); in assay [6] it was 2.51 µM (active).

Regarding `COc1cc(O)c2c(=O)c(O)c(-c3ccc(O)c(O)c3)oc2c1`, the result in assay [7] and in assay [8] was inactive.

In the case of `CCOC(=O)C1=NO[C@@]2(C=C(Br)C(=O)[C@H]3O[C@H]32)C1`, the Potency in assay [9] was 11.2 µM (active); in assay [10], 12.6 µM (active).

Values taken from PubChem BioAssay (NCATS).
